Assay results from PMC7862700, “An all-to-all approach to the identification of sequence-specific readers for epigenetic DNA modifications on cytosine”.

How the values were obtained:
Assay in all cases: DAPPL (digital affinity profiling via proximity ligation, sequencing); 10 mM Tris-HCl pH 7.5, 50 mM NaCl, 1 mM DTT, 4% glycerol, room temperature, 30 min; GST-TFs on glutathione beads, 16-mer random dsDNA library, 0.1% formaldehyde crosslink after washing; high values mean tight binding
FLI1 = target: T1, FLI1 (Homo sapiens, UniProt Q01543 1-452); details: protein: recombinant; tags: N-terminal GST; dsDNA, one strand shown
T1 sequence: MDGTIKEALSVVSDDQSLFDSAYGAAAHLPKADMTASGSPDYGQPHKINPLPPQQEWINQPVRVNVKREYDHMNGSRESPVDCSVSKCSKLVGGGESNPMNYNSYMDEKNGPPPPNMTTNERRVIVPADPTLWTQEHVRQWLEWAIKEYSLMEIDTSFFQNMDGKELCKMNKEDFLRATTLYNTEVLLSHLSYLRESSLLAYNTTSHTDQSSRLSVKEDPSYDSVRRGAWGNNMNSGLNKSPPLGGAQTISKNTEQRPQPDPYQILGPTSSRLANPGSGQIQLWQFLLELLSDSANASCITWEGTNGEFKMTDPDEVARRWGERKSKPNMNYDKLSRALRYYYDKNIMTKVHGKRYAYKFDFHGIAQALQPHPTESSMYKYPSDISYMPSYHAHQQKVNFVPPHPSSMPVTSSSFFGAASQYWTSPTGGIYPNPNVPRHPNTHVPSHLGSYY
Outline: (§1)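 GST fusions of human transcription factors were expressed in yeast and captured with glutathione beads. Once given DNA barcodes and pooled alongside a tag-only sample, they were incubated for 30 min at room temperature with 200 nmole of a random double-stranded 16-mer DNA library in Tris/NaCl/DTT/glycerol buffer, then washed, crosslinked (0.1% formaldehyde), proximity-ligated, PCR-amplified and sequenced on an Illumina NextSeq500. The binding signal of each hexamer is its read frequency for a factor divided by its frequency for the tag-only sample.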

ELK1 = target: T2, ELK1 (Homo sapiens, UniProt P19419 1-428); details: protein: recombinant; tags: N-terminal GST; dsDNA, one strand shown
T2 sequence: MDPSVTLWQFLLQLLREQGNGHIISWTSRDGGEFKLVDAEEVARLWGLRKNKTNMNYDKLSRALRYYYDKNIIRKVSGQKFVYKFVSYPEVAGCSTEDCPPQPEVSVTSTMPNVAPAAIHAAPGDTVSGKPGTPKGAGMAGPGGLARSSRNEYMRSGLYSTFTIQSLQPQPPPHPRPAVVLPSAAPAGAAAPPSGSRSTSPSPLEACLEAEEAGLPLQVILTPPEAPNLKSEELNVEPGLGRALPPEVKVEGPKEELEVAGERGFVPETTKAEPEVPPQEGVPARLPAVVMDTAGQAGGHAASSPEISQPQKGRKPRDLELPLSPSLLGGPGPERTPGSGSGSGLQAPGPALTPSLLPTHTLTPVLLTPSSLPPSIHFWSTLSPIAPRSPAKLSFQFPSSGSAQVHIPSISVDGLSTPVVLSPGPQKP
Outline: as §1

GABPA = target: T3, GABPA (Homo sapiens, UniProt Q06546 1-454); details: protein: recombinant; tags: N-terminal GST; dsDNA, one strand shown
T3 sequence: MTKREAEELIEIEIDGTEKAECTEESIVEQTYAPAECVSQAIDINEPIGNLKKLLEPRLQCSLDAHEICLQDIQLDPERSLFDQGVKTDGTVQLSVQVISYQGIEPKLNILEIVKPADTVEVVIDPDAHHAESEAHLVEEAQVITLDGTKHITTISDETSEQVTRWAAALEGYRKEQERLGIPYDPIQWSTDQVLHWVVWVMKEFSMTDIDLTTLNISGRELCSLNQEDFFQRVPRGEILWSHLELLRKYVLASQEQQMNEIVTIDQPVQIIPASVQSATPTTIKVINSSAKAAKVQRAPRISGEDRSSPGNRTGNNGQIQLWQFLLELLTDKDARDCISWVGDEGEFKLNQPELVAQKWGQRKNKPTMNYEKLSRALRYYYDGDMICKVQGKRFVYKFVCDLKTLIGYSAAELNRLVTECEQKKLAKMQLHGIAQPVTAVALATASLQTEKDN
Outline: as §1

ERG = target: T4, ERG (Homo sapiens, UniProt P11308 1-479); details: protein: recombinant; tags: N-terminal GST; dsDNA, one strand shown
T4 sequence: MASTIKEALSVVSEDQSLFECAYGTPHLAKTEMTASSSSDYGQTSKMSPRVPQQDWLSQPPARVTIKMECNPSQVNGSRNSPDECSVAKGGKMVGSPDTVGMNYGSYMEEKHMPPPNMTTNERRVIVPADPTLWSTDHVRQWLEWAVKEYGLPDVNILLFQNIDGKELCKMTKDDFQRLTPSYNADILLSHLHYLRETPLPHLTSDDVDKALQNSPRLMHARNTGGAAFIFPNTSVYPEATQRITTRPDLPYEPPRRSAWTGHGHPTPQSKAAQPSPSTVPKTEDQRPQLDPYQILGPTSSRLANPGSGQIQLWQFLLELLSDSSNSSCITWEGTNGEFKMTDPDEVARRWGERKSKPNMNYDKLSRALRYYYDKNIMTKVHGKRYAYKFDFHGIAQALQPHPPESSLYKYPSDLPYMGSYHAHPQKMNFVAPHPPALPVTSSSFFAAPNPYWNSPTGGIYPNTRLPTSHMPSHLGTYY
Outline: as §1

ELF1 = ELF1 (Homo sapiens, UniProt P32519 1-619); details: protein: recombinant; tags: N-terminal GST; dsDNA, one strand shown
ELF1, sequence (P32519 whole entry): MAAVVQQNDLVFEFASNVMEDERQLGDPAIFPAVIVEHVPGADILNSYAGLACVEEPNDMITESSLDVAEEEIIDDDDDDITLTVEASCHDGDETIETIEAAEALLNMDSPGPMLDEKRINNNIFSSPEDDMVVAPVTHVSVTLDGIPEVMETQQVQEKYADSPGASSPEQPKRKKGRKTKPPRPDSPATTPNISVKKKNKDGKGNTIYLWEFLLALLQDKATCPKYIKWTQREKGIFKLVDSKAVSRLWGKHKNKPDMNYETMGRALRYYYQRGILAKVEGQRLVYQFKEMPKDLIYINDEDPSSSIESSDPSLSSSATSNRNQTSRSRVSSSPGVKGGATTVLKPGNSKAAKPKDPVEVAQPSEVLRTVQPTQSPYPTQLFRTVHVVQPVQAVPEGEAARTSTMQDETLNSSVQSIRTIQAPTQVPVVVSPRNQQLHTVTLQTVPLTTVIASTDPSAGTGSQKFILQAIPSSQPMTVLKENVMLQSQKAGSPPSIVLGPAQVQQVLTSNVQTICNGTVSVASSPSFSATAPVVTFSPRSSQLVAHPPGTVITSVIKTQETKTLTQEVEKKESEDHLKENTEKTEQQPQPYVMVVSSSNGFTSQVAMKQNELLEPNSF
Outline: as §1

EHF = target: T5, EHF (Homo sapiens, UniProt Q9NZC4 1-300); details: protein: recombinant; tags: N-terminal GST; dsDNA, one strand shown
T5 sequence: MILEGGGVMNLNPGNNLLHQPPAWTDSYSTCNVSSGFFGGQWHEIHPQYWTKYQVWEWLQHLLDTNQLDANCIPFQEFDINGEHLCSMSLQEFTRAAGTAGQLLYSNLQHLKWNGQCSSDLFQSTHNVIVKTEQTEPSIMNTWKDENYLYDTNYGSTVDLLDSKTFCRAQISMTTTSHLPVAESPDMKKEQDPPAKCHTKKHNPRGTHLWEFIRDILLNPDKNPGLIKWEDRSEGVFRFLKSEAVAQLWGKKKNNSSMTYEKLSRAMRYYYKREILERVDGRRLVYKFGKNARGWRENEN
Outline: as §1

SPI1 = SPI1 (Homo sapiens, UniProt P17947 1-270); details: protein: recombinant; tags: N-terminal GST; dsDNA, one strand shown
Outline: as §1

SPIB = SPIB (Homo sapiens, UniProt Q01892 1-262); details: protein: recombinant; tags: N-terminal GST; dsDNA, one strand shown
SPIB, sequence (Q01892 whole entry): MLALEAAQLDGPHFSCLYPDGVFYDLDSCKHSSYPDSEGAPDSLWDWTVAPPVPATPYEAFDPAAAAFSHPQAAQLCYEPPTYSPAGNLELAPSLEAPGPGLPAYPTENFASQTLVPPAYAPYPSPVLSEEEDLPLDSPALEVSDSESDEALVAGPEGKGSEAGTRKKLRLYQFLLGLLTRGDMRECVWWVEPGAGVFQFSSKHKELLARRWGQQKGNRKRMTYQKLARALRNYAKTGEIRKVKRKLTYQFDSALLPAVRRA
Outline: as §1

ELK3 = target: T6, ELK3 (Homo sapiens, UniProt P41970 1-407); details: protein: recombinant; tags: N-terminal GST; dsDNA, one strand shown
T6 sequence: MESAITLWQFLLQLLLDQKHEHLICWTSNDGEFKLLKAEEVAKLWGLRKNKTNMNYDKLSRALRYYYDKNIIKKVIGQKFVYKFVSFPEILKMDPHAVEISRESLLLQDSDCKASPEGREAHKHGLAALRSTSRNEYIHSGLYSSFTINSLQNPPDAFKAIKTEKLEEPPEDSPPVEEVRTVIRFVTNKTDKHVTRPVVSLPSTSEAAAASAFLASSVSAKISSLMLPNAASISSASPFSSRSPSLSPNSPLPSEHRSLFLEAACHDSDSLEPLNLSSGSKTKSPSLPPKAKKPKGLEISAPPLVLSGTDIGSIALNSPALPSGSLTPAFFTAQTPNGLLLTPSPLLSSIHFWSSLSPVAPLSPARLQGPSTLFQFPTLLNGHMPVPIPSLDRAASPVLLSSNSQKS
Outline: as §1

FEV = target: T7, FEV (Homo sapiens, UniProt Q99581 1-238); details: protein: recombinant; tags: N-terminal GST; dsDNA, one strand shown
T7 sequence: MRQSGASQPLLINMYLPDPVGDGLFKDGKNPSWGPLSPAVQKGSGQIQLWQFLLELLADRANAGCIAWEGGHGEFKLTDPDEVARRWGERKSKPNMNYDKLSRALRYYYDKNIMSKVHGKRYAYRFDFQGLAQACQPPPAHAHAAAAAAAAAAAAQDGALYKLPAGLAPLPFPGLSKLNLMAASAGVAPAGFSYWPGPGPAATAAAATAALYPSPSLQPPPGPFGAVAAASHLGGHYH
Outline: as §1

ETV5 = ETV5 (Homo sapiens, UniProt P41161 1-510); details: protein: recombinant; tags: N-terminal GST; dsDNA, one strand shown
ETV5, sequence (P41161 whole entry): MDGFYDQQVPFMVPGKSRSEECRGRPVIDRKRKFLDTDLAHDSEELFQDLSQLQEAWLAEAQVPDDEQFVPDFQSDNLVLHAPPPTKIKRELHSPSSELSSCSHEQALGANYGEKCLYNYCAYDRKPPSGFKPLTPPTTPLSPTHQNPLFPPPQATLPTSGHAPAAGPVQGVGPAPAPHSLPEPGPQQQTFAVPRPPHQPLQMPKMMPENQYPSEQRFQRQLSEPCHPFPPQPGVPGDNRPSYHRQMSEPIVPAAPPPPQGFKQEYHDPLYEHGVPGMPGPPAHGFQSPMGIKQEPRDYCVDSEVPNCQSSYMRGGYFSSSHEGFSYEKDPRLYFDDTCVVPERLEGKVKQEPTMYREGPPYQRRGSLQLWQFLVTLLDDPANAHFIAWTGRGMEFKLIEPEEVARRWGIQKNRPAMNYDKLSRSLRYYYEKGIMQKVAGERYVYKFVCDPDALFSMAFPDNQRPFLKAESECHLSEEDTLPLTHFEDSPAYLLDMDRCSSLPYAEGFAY
Outline: as §1

HSF1 = HSF1 (Homo sapiens, UniProt Q00613 1-529); details: protein: recombinant; tags: N-terminal GST; chain copies: 3; dsDNA, one strand shown
HSF1, sequence (Q00613 whole entry): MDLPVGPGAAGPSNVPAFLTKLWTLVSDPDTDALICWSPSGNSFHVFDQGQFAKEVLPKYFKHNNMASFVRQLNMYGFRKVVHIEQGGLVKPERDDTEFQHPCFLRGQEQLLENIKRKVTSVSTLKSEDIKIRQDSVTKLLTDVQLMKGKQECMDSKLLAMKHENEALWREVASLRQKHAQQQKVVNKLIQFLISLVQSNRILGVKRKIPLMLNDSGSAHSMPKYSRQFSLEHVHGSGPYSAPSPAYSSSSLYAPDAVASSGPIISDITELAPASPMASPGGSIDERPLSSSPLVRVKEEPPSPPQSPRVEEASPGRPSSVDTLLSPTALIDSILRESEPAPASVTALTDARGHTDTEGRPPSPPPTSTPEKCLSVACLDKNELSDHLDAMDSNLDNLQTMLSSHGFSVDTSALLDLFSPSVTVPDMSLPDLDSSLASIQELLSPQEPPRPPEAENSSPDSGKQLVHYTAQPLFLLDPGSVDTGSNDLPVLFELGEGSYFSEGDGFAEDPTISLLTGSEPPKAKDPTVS
Outline: as §1

SPIC = target: T8, SPIC (Homo sapiens, UniProt Q8N5J4 1-248); details: protein: recombinant; tags: N-terminal GST; dsDNA, one strand shown
T8 sequence: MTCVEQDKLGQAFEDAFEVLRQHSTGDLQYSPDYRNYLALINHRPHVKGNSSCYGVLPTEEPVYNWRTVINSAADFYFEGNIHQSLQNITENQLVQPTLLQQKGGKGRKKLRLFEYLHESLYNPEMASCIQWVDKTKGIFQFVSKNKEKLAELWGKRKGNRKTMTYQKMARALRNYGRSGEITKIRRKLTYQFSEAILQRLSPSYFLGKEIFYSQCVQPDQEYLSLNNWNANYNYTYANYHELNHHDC
Outline: as §1

ELF4 = ELF4 (Homo sapiens, UniProt Q99607 1-663); details: protein: recombinant; tags: N-terminal GST; dsDNA, one strand shown
ELF4, sequence (Q99607 whole entry): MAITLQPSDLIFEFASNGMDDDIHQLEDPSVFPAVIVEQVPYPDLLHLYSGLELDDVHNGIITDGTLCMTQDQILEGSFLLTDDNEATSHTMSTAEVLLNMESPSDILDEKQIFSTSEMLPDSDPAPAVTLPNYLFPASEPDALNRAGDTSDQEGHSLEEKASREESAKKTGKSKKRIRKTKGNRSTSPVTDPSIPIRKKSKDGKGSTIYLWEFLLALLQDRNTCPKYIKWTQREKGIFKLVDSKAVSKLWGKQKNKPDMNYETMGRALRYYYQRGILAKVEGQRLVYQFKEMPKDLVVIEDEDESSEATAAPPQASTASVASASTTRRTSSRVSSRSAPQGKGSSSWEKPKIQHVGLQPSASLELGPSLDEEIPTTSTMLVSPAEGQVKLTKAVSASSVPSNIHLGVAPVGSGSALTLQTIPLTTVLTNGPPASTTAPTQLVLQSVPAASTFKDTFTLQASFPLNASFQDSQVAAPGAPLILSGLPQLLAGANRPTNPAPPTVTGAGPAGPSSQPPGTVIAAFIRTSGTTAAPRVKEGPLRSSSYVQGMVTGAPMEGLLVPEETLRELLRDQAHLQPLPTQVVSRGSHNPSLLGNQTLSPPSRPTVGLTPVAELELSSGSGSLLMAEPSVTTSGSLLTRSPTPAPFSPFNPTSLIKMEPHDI
Outline: as §1

ELK4 = target: T9, ELK4 (Homo sapiens, UniProt P28324-2 1-405); details: protein: recombinant; tags: N-terminal GST; dsDNA, one strand shown
T9 sequence: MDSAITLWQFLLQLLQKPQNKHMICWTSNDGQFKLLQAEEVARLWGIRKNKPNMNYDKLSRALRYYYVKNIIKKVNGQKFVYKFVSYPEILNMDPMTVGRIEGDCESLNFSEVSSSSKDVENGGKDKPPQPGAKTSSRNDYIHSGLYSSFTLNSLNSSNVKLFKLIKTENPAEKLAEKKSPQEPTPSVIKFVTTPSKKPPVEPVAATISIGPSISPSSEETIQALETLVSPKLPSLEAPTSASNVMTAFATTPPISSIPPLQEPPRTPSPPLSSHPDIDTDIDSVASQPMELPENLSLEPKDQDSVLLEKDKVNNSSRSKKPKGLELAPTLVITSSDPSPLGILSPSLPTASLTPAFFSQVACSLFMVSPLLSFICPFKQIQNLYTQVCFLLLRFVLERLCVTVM
Outline: as §1

ETV2 = target: T10, ETV2 (Homo sapiens, UniProt O00321 1-342); details: protein: recombinant; tags: N-terminal GST; dsDNA, one strand shown
T10 sequence: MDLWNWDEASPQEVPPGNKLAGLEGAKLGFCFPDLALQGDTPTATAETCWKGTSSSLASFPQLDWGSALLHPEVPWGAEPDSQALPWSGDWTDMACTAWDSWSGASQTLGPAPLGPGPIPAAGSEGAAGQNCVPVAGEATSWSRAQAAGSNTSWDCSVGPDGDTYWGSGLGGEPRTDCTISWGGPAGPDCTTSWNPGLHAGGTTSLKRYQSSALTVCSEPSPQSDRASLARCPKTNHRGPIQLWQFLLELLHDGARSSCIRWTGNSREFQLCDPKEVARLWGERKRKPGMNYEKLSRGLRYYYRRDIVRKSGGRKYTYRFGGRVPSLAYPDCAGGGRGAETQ
Outline: as §1

ELF3 = target: T11, ELF3 (Homo sapiens, UniProt P78545 1-371); details: protein: recombinant; tags: N-terminal GST; dsDNA, one strand shown
T11 sequence: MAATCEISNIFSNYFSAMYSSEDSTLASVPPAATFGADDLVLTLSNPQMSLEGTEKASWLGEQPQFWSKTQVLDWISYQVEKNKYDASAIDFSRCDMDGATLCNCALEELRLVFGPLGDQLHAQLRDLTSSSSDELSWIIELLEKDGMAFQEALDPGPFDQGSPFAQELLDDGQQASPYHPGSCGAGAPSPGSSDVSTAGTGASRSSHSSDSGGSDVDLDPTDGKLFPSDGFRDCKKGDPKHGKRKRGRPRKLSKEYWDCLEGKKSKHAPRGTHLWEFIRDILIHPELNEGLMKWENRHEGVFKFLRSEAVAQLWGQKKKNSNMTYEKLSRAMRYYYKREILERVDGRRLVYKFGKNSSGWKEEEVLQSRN
Outline: as §1

CRX = CRX (Homo sapiens, UniProt O43186 1-299); details: protein: recombinant; tags: N-terminal GST; dsDNA, one strand shown
CRX, sequence (O43186 whole entry): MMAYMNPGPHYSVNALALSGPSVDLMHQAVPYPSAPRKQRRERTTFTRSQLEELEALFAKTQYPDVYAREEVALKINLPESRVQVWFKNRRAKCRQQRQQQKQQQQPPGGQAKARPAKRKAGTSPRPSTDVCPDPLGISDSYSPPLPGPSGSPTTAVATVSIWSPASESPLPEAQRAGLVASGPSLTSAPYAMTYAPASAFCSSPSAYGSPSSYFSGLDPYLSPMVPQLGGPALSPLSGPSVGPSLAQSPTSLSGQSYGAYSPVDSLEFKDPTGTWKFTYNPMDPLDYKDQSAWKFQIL
Outline: as §1

ETV1 = ETV1 (Homo sapiens, UniProt P50549 1-477); details: protein: recombinant; tags: N-terminal GST; dsDNA, one strand shown
ETV1, sequence (P50549 whole entry): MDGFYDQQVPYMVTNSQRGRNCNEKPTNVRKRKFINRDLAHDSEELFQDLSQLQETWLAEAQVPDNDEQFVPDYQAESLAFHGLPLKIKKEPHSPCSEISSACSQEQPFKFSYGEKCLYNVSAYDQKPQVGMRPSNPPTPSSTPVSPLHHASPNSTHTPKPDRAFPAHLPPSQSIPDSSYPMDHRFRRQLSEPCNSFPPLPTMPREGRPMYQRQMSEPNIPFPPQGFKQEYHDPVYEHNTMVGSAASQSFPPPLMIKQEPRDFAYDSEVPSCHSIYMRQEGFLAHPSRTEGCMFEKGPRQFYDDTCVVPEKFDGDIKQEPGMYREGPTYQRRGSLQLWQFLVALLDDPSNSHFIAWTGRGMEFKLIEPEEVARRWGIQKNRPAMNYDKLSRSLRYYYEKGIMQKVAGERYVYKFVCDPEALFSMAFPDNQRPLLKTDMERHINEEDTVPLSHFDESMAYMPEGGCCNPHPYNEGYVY
Outline: as §1

Sequence: CTCTAA
- binding signal (FLI1): 1.3 fold enrichment (6-mer frequency, TF over GST control)
- binding signal (ELK1): 1.33 fold enrichment (6-mer frequency, TF over GST control)
- binding signal (GABPA): 1.28 fold enrichment (6-mer frequency, TF over GST control)
- binding signal (ERG): 1.32 fold enrichment (6-mer frequency, TF over GST control)
- binding signal (ELF1): 1.37 fold enrichment (6-mer frequency, TF over GST control)
- binding signal (EHF): 1.41 fold enrichment (6-mer frequency, TF over GST control)
- binding signal (SPI1): 1.35 fold enrichment (6-mer frequency, TF over GST control)
- binding signal (SPIB): 1.25 fold enrichment (6-mer frequency, TF over GST control)
- binding signal (ELK3): 1.43 fold enrichment (6-mer frequency, TF over GST control)
- binding signal (FEV): 1.29 fold enrichment (6-mer frequency, TF over GST control)
- binding signal (ETV5): 1.37 fold enrichment (6-mer frequency, TF over GST control)
- binding signal (HSF1): 1.49 fold enrichment (6-mer frequency, TF over GST control)
- binding signal (SPIC): 1.6 fold enrichment (6-mer frequency, TF over GST control)
- binding signal (ELF4): 1.31 fold enrichment (6-mer frequency, TF over GST control)
- binding signal (ELK4): 1.22 fold enrichment (6-mer frequency, TF over GST control)
- binding signal (ETV2): 1.37 fold enrichment (6-mer frequency, TF over GST control)
- binding signal (ELF3): 1.5 fold enrichment (6-mer frequency, TF over GST control)
- binding signal (CRX): 2 fold enrichment (6-mer frequency, TF over GST control)
- binding signal (ETV1): 1.32 fold enrichment (6-mer frequency, TF over GST control)
